According to paper PMC5540273 (PLoS ONE, 2017):

system: PAK1; conditions: concentration: 1 μM,replicates: in singlicate; n = 1
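Also: KINOMEscan kinase panel screen.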

SMILES	%Inh [%]
CC(C)c1nc(-c2cccc(NS(=O)(=O)c3ccccc3)c2)c(-c2ccnc(Nc3ccc4c(c3)CN(C)CC4)n2)s1 [GSK1649598]	39
OCCn1cc(-c2cnc3nnn(Cc4ccc5ncccc5c4)c3n2)cn1	6
O=C(Nc1n[nH]c2cc(-c3ccco3)ccc12)C1CC1 [SB-737447]	0

system: PAK2; conditions: concentration: 1 μM,replicates: in singlicate; n = 1

SMILES	%Inh [%]
COC(=O)Nc1nc2cc(Oc3ccc(NC(=O)Nc4cc(C(F)(F)F)ccc4Cl)cc3)ccc2[nH]1.Cl [GW697465]	29
CS(=O)(=O)c1cccc(CNc2nc(Nc3ccc4c(c3)[C@@H]3C[C@@H]4CNC3=O)ncc2C(F)(F)F)c1	12
COc1cccc(C2=C(Nc3cccc(Cl)c3)C(=O)NC2=O)c1 [SB-341556]	19
Cc1ccc2c(-c3ccnc(Nc4ccc(C(F)(F)F)cc4)n3)cnn2n1 [GW819776]	50
CN1CCN(CCNc2nc3cc(Oc4ccc(NC(=O)Nc5cc(C(F)(F)F)ccc5F)cc4)ccc3[nH]2)CC1.Cl.Cl [GW768504]	30
COc1cc2c(Nc3ccc(NC(=O)c4ccccc4)cc3)ncnc2cc1OCCCN1CCOCC1 [GSK301329]	3
COc1cccc(OC)c1C(=O)Nc1cccc(-c2nn3ccccc3c2-c2ccnc(Nc3cccc(F)c3)n2)c1 [GSK361065]	10
Cc1cccc(-c2nc(Nc3ccncc3)c3sccc3n2)n1 [GW869641]	30
C[C@@H](Oc1cc(-n2cnc3cc(-c4cnn(C)c4)ccc32)sc1C(N)=O)c1ccccc1Cl [GSK580432]	13
Cn1ccc2ncnc(Oc3ccc(NC(=O)Nc4cnn(C(C)(C)C)c4)c(Cl)c3)c21	34
Cn1ccc2ncnc(Oc3ccc(NC(=O)Nc4ccnc(C(F)(F)F)c4)c(Cl)c3)c21	13
C[C@@H](Oc1cc(-n2cnc3cc(-c4ccncc4)ccc32)sc1C(N)=O)c1ccccc1Cl [GSK479719]	22
c1ccc(Oc2ccc(Nc3ccnc4ccc(-c5ccccn5)cc34)cc2)cc1 [GW407034]	11
COC(=O)c1cccc(NC(=O)NC2CCN(c3ccnc(NCc4ccc(F)cc4)n3)CC2)c1 [GSK1379860]	0
COc1cccc(CNC(=O)NC2CCN(c3ccnc(Nc4cc(OC)c(OC)c(OC)c4)n3)C2)c1 (stereo not shown) [GSK1379765]	8
Cn1ccc2ncnc(Oc3ccc(NC(=O)Nc4cccc(C(F)(F)F)c4)c(Cl)c3)c21	17
O=C(NCC1CC1)c1ccc(-c2cc(C(=O)NC3CC3)ccc2F)cc1 [GW810445]	26
O=c1[nH]cc(-c2ccc(O)cc2)c2sc(-c3ccncc3)cc12 [GSK1033723]	5
Cn1ccc2ncnc(Oc3ccc(NC(=O)Nc4cncc(C(F)(F)F)c4)c(Cl)c3)c21	0

SMILES	%Inh [%]
Cc1ccc(Nc2ccnc(Nc3ccc4c(c3)CS(=O)(=O)C4)n2)cc1O.Cl [GW579362]	29
N#Cc1cccc(C(=O)NC2CCN(c3ccnc(Nc4ccc(F)cc4)n3)C2)c1 (stereo not shown) [GSK1379708]	4
C[C@@H]1CNc2c(sc3ccc4nc(-c5ccc(O)cc5)ccc4c23)C(=O)N1	32
C[C@@H]1CNc2c(sc3ccc4nc(-c5ccncc5)ccc4c23)C(=O)N1	5
Cl.Nc1n[nH]c2cc(-c3ccccn3)ccc12 [GSK2189892]	2
CCNCC(Cc1ccccc1)NC(=O)c1cc(Br)c(-c2ccnc3[nH]ccc23)s1.Cl.Cl (stereo not shown) [GSK1383280]	40
CN(c1ccc2c(c1)nc(NCc1ccc(F)cc1)n2C)c1ccnc(Nc2ccc(CS(C)(=O)=O)cc2)n1.Cl [GW813244]	35
COc1cc2ncn(-c3cc(OCC4CCCCC4)c(C(N)=O)s3)c2cc1OC [GSK204559]	17
O=C(Nc1ccc(Oc2ccc3nc(NC(=O)C4CC4)cn3n2)c(F)c1)c1cccn(-c2ccccc2)c1=O	0
Cl.Cl.NC[C@H](CC1CCCCC1)NC(=O)c1ccc(-c2ccnc3[nH]ccc23)s1 [GSK1581428]	38
CSc1nccc(-c2c(-c3ccc(F)cc3)ncn2CCCN2CCOCC2)n1.Cl [SB-217146]	43
CCOC(=O)N1CCC(n2cnc(-c3ccc(F)cc3)c2-c2ccnc(N)n2)CC1 [SB-219952]	26
CS(=O)(=O)Nc1ccc(-c2ccnc3[nH]ccc23)cc1 [GSK993273]	27
O=C(Nc1cccc(C(F)(F)F)c1)c1cccc(Oc2ccc3nccn3n2)c1	0
O=C(NOCC1CC1)c1cc(Br)c(F)c(F)c1Nc1ccc(I)cc1Cl	12
CC(C)c1nc(-c2cccc(NS(=O)(=O)c3ccccc3)c2)c(-c2ccnc(Nc3ccc4c(c3)CN(C)CC4)n2)s1 [GSK1649598]	25
OCCn1cc(-c2cnc3nnn(Cc4ccc5ncccc5c4)c3n2)cn1	13
O=C(Nc1n[nH]c2cc(-c3ccco3)ccc12)C1CC1 [SB-737447]	48
